Source: PubChem (several laboratories)
Compounds with a hit are over-represented: about 2.9% of the library has one in this group of screens.
PGE2 EP2 inh = human EP2 receptor antagonists, primary screen, TR-FRET cAMP, C6 glioma cells; Prostaglandin E2 receptor EP2 subtype (Homo sapiens), P43116; inhibition, % at 25 µM; hit rate 0.52% among 260,000; C6 glioma cells expressing human EP2; cells stimulated with saturating PGE2;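 active means percent inhibition above 40 after rounding to a whole number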;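 further: rat C6 glioma host cells with rolipram phosphodiesterase inhibitor present; the protocol text gives 20 µM as final concentration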
Target sequence (P43116 whole entry, looked up): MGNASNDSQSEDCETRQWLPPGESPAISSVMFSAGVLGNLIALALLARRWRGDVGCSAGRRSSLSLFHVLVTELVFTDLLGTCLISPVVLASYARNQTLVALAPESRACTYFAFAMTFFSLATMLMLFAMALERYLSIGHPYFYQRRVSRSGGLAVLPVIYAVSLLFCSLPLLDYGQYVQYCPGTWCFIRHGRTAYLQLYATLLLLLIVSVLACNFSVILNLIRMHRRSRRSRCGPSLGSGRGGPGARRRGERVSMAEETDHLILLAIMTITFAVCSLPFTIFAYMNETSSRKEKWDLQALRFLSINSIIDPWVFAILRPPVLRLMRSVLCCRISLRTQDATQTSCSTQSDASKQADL
RAM network inh = inhibitors of the yeast RAM network, primary screen, dse1pr::URA3 reporter, 5-FOA selection | S. cerevisiae dse1pr::URA3 reporter, 5-FOA growth OD615, 2 d; analog-sensitive cbk1-as2 kinase mutant strain | inhibition, % at 50 µM | hit rate 1.8% among 190,000;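 active means inhibition above a set limit, 3 SD over mean compound inhibition, cut at about 8.4% in these data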;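 further: 0% = DMSO-only wells with no growth and 100% = 10 µM 1-NA-PP1 full growth; inhibition rescues growth on 5-FOA so higher OD means more RAM inhibition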
PG9 binder = binders of HIV-1 gp120 antibody PG9, primary screen, biochemical, TR-FRET; TR-FRET gp120-PG9 antibody binding; inhibition, % at 6.7 µM; hit rate 0.43% among 360,000; AID 624416, 2012; in the data active means inhibition above about 8.5%
SKN-1 block = suppressors of acrylamide-induced Pgst-4::GFP reporter in worms, primary screen, SKN-1 inhibitor project, whole organism, uHTS, GFP/RFP fluorescence ratio, strain VP596; C. elegans VP596 Pgst-4::GFP/RFP ratio, 24 h; hit rate 0.49% among 360,000; inhibition, % at 21.8 µM;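 active means interference check ratio from 0.5 to 1.5 plus GFP to RFP signal ratio inhibition reaching or exceeding a fixed threshold, cut at about 30% in these data, passing the limit was not always enough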
NR1D1 modulator = modulators of Rev-erb alpha DNA binding, primary screen, biochemical, FITC-DNA, fluorescence polarization, uHTS; AID 1259318, 2017; Rev-erbα–FITC-DNA binding, 90 min; hit rate 0.79% among 370,000; Nuclear receptor subfamily 1 group D member 1 (Homo sapiens), P20393; activity, % at 10 µM;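 active means activity above about 14%, limit read from the data; passing the limit was not always enough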;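 further: 0% = DMSO wells with 35 nM protein and 100% = DMSO wells with 750 nM protein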
EP2 mod = EP2 receptor modulators, cAMP readout, primary screen, cell-based, HTRF cAMP, PGE2 stimulation | hit rate 0.83% among 260,000 | Prostaglandin E2 receptor EP2 subtype (Homo sapiens), P43116 | AID 940, 2007 | EP2-expressing cells, cAMP HTRF FRET, PGE2 co-stimulation | induction, % at 25 µM;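 active means compounds whose cAMP rise, as percent of the full-agonist control response, exceeds 60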;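 further: rat C6 glioma line stably carrying human EP2 under a CMV promoter; the protocol text gives 20 µM as final concentration; 100% = response of wells given 1 µM PGE2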
Active calls of the source: *; / = not tested or not shown.

SMILES	PGE2 EP2 inh	RAM network inh	PG9 binder	SKN-1 block	NR1D1 modulator	EP2 mod
CC1(C(=O)N(Cc2ccccc2)Cc2ccccc2)CC1(Br)Br (configuration not stated)	10	8.8*	-1	11	8	37
CCOC(=O)c1c(-c2ccc(OC)cc2)csc1NC(=O)CC	5	/	/	/	/	50
COc1ccc(NC(=O)CSc2nc3c(C)cc(C)cc3cc2C)c(OC)c1	13	/	/	/	/	10
CC(C)CCNC(=O)NC(=O)COc1c(F)c(F)cc(F)c1F	14	0	-1	60*	-5	-5
CC(C)NC(=O)CNc1ccc(C(F)(F)F)cc1[N+](=O)[O-]	3	3	0	3	-6	-29
CCOc1ccc(N=Cc2ccc(N(C)C)cc2)c(O)c1	/	/	/	51*	/	/
O=[N+]([O-])c1ccc(S(=O)(=O)Nc2nc(-c3ccccc3)cs2)cc1	/	/	0	14	2	/
COc1cc(/C=C/c2ccc3cccc(O)c3n2)cc(OC)c1OC	/	/	-1	-6	-4	/
COc1cc(NS(=O)(=O)c2ccc(NC(=S)NC(=O)c3sc4cc(F)ccc4c3Cl)cc2)nc(OC)n1	95*	3	3	2	1	-3
Cc1ccc(CN(Cc2cncn2C)C2CC(C)(C)NC(C)(C)C2)o1	4	/	/	/	/	5
Cc1cccc(NC(=O)CN2CCC3(CC2)NC(=O)c2ccccc2O3)n1	1	/	/	/	/	-17
COc1ccc(-c2csc(N(CC(C)C)C(=O)c3ccco3)n2)cc1	/	/	-2	-6	1	/
C[N+](C)(C)CCN(Cc1cccs1)c1ccccn1	55*	/	/	/	/	14
Cn1c(=O)c2c(nc(N3CCCCC3)n2Cc2ccccc2)n(C)c1=O	8	/	/	/	/	33
CCOc1cccc(NC(=O)c2cc3sccc3n2C)c1	9	/	/	/	/	-65
NC(=O)NC(=O)CSc1nc2sc(-c3ccccc3)cc2c(=O)n1-c1ccccc1	3	2	1	-1	16	64*
CCc1cc2ccc(OC)cc2nc1SCC(=O)NNC(=O)c1ccc(OC)cc1	13	/	/	/	/	62*
O=C(COC(=O)c1ccc(Cl)c(S(=O)(=O)N2CCc3ccccc3C2)c1)Nc1ncc(Cl)cc1Cl	9	10*	1	9	10	34
Cc1nn(C(C)(C)C)c(OC(=O)c2cccs2)c1Sc1ccccc1	5	11*	2	-16	0	57
Cc1ccc(S(=O)(=O)N=Nc2c(O)[nH]c3cc(O)c(C(=O)O)cc23)cc1	41*	/	/	/	/	16
COC(=O)c1ccc(OC(=O)CCN2c3ccccc3Sc3ccccc32)cc1	7	11*	-3	-2	-1	32
Nc1ccn(C2CCCO2)c(=O)n1 (configuration not stated)	/	/	0	8	8	/
Cc1nc(SCc2cccc3ccccc23)n[nH]1	8	/	/	/	/	-26
Cc1ccc(S(=O)(=O)N2CCC(=O)N(C(COCc3ccc(C(F)(F)F)cc3)Cc3ccccc3)CC2)cc1 (configuration not stated)	3	10*	-2	-13	-1	21
CCCC[C@@H]1C[C@H]1[C@@H](NC(=O)c1cccs1)c1ccc(Cl)cc1	9	9.8*	/	/	/	-30
SMILES	PGE2 EP2 inh	RAM network inh	PG9 binder	SKN-1 block	NR1D1 modulator	EP2 mod
Cc1nc2c(c(=O)[nH]1)CN(Cc1ccc3c4ccccc4n(C)c3c1)CC2	/	/	/	/	/	-42
COC(=O)c1ccc(Oc2ccc(C(C)(C)C)cc2)c([N+](=O)[O-])c1	/	8.4*	0	-24	6	33
O=C(CN1C(=O)/C(=C\C=C\c2ccccc2)SC1=S)Nc1ccc(F)cc1	5	9.7*	-1	19	3	-5
Cc1cccc(C)c1NC(=O)c1sccc1SCc1cccc(C(F)(F)F)c1	5	11*	/	-8	-5	32
Brc1ccc(-c2nnc(-c3cccnc3)o2)cc1	/	/	1	48*	-1	/
Cc1ccc(S(=O)(=O)N(CCCO)Cc2cc3ccc(C)c(C)c3[nH]c2=O)cc1Cl	4	/	/	/	/	-7
COc1ccccc1C(CCNS(=O)(=O)c1ccc(C)cc1)c1ccco1 (configuration not stated)	4	10.0*	-2	2	-3	57
Nc1nonc1C(=O)NCCN=Cc1cc(Cc2ccccc2)cc(Br)c1O	/	-1	/	-35	/	61*
CC1=NN(Cc2ccccc2)C(=O)/C1=C\c1ccc(N(C)C)cc1	13	4	-5	34*	8	-15
CCc1ccc2[nH]c(=O)c(CN(CCc3ccccc3)Cc3nnnn3C(C)(C)CC)cc2c1	5	/	/	/	/	53
CCOc1ncccc1C(=O)Nc1cccc(S(=O)(=O)N2CCCCC2)c1	/	/	-1	23	4	/
Cn1c(C(=O)NCCC2=CCCCC2)cc2c(=O)n3ccccc3nc21	12	3	0	-26	4	63*
CCCCCC1CC(CC(=O)NC(=S)Nc2ccc([N+](=O)[O-])cc2)C(=O)O1 (configuration not stated)	11	11*	1	9	-1	1
COc1ccc(-c2[nH]ncc2N=Nc2cc(C)cc(C)c2)cc1	6	5	-1	10	6	33
N#CC1(Cc2ccccc2)c2ccccc2C=CN1C(=O)c1ccccc1 (configuration not stated)	17	8.7*	0	-8	5	48
Cc1cc(=O)oc2cc(OCC(=O)OCC(=O)NCCc3ccccc3)ccc12	8	9.2*	-2	8	-1	3
O=[N+]([O-])c1ccc(Oc2ccc(F)cc2)c2ccncc12	10	-1	0	36*	-3	30
COc1ccc(CCN2C(=O)C(O)=C(C(C)=O)C2c2cccc(F)c2)cc1OC (configuration not stated)	11	/	/	/	/	8
Cc1ccc(NC(=O)CSc2nnc(-c3ccco3)n2C)cc1Cl	12	/	/	/	/	-34
CCN1CCN(C(=O)CN(c2ccccc2OC)S(=O)(=O)c2ccc(OC)cc2)CC1	18	/	/	/	/	29
